According to the supplement of paper PMC10849652:
Targets with a hit are over-represented here; the source holds about 8,800 in all. About 0.5% of all pairs of compound and target were hits.

How the values were obtained:
Assay in all cases: log2 fold change, soluble protein after heating vs DMSO (PISA); higher = thermal stabilisation; K562 lysate, 10 uM; active = over 0.2 and 3.5 SD of the protein, either way, in both replicates (recomputed)
alvocidib = compound: CN1CC[C@H](c2c(O)cc(O)c3c(=O)cc(-c4ccccc4Cl)oc23)[C@H](O)C1 [alvocidib]
How it was run: (§1)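 Soluble protein was defined as the supernatant remaining after 21,000xg for 90 min, following pooling of heated aliquots and adjustment to 0.5% NP-40 at 4°C. Before that, crude K562 extract at 1 mg/mL protein in PBS pH 7.4 with 1 mM MgCl2 was treated with 10 μM compound for 30 min and heated for 3 min across 48°C-58°C. Quantification used TMTpro 16plex LC-MS/MS with channel sums equalised, and values are log-two fold changes in thermal stability relative to solvent controls from duplicates.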

Tubastatin A = compound: CN1CCc2c(c3ccccc3n2Cc2ccc(C(=O)NO)cc2)C1 [Tubastatin A]
How it was run: as §1

[1] = compound: CNC(=O)C1=CC=CC=C1NC2=NC(=NC=C2Cl)NC3=C(C=C(C=C3)N4CCOCC4)OC
How it was run: as §1

defactinib = compound: CNC(=O)c1ccc(Nc2ncc(C(F)(F)F)c(NCc3nccnc3N(C)S(C)(=O)=O)n2)cc1 [defactinib]
How it was run: as §1

[2] = compound: CNc1nc(-c2ccc3c(N)n[nH]c3c2)cc(N2C[C@@H](C(=O)NC3CCCCC3)CC[C@H]2C)n1
How it was run: as §1

encorafenib = compound: COC(=O)N[C@@H](C)CNc1nccc(-c2cn(C(C)C)nc2-c2cc(Cl)cc(NS(C)(=O)=O)c2F)n1 [encorafenib]
How it was run: as §1

[3] = compound: COC(=O)[C@H](CCSC)NC(=O)C1=C(C=C(C=C1)NC[C@H](CS)N)C2=CC=CC=C2
How it was run: as §1

alisertib = compound: COc1cc(Nc2ncc3c(n2)-c2ccc(Cl)cc2C(c2c(F)cccc2OC)=NC3)ccc1C(=O)O [alisertib]
How it was run: as §1

[4] = compound: COc1cc2nc(-c3cc(F)ccc3O)nc(N[C@@H]3CNC[C@H]3C(C)(C)O)c2cc1OC
How it was run: as §1

gefitinib = compound: COc1cc2ncnc(Nc3ccc(F)c(Cl)c3)c2cc1OCCCN1CCOCC1 [gefitinib]
How it was run: as §1

lapatinib = compound: CS(=O)(=O)CCNCc1ccc(-c2ccc3ncnc(Nc4ccc(OCc5cccc(F)c5)c(Cl)c4)c3c2)o1 [lapatinib]
How it was run: as §1

pictilisib = compound: CS(=O)(=O)N1CCN(Cc2cc3nc(-c4cccc5[nH]ncc45)nc(N4CCOCC4)c3s2)CC1 [pictilisib]
How it was run: as §1

crizotinib = compound: C[C@@H](Oc1cc(-c2cnn(C3CCNCC3)c2)cnc1N)c1c(Cl)ccc(F)c1Cl [crizotinib]
How it was run: as §1

[5] = compound: C[C@H](C1=CC=C(C=C1)C(=O)NC2=C3C=CNC3=NC=C2)N
How it was run: as §1

duvelisib = compound: C[C@H](Nc1ncnc2nc[nH]c12)c1cc2cccc(Cl)c2c(=O)n1-c1ccccc1 [duvelisib]
How it was run: as §1

gandotinib = compound: Cc1cc(Nc2cc(CN3CCOCC3)c3nc(C)c(Cc4ccc(Cl)cc4F)n3n2)n[nH]1 [gandotinib]
How it was run: as §1

tozasertib = compound: Cc1cc(Nc2cc(N3CCN(C)CC3)nc(Sc3ccc(NC(=O)C4CC4)cc3)n2)n[nH]1 [tozasertib]
How it was run: as §1

doramapimod = compound: Cc1ccc(-n2nc(C(C)(C)C)cc2NC(=O)Nc2ccc(OCCN3CCOCC3)c3ccccc23)cc1 [doramapimod]
How it was run: as §1

bafetinib = compound: Cc1ccc(NC(=O)c2ccc(CN3CC[C@H](N(C)C)C3)c(C(F)(F)F)c2)cc1Nc1nccc(-c2cncnc2)n1 [bafetinib]
How it was run: as §1

[6] = compound: Cc1cccc(CC(=O)N2CCc3c2ccc(-c2cn(C)c4ncnc(N)c24)c3F)n1
How it was run: as §1

Measured: log2 fold change

LUZP1 (UniProt Q86V48)
UniProt Q86V48, sequence (Q86V48 whole entry, looked up): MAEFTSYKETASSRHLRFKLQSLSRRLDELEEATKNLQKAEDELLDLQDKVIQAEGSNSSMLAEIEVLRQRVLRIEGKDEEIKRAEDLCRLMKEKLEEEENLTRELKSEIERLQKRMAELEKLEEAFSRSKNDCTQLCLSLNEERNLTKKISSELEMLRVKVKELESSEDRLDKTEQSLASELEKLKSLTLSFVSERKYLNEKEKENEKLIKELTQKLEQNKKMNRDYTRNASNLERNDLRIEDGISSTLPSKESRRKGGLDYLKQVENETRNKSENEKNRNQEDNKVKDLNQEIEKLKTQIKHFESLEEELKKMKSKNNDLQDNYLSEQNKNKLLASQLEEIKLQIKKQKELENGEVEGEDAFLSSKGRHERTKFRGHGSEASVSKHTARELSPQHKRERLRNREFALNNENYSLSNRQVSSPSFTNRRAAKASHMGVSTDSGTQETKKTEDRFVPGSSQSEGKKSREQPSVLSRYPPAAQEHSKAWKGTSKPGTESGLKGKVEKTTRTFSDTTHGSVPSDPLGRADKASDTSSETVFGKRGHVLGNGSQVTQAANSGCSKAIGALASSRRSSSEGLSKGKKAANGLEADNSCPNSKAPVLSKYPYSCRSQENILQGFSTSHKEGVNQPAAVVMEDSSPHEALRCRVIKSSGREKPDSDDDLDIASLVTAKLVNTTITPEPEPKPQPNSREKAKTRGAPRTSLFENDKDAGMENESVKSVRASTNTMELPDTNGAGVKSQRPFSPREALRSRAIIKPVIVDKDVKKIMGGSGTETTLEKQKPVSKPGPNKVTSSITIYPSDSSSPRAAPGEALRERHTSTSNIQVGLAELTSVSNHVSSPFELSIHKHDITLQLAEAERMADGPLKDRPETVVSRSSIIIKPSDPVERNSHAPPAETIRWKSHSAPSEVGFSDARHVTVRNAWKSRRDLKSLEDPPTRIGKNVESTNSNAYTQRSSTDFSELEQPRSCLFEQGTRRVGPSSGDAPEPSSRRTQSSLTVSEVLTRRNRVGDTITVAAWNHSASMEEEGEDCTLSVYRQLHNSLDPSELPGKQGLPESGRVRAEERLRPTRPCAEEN
inactive: alvocidib -0.027 | Tubastatin A -0.061 | [1] 0.099 | defactinib -0.056 | [2] 0.004 | encorafenib 0.023 | [3] -0.074 | alisertib -0.014 | [4] 0.012 | gefitinib 0.039 | lapatinib -0.006 | pictilisib -0.02 | crizotinib -0.012 | [5] 0.008 | duvelisib -0.026 | gandotinib 0.036 | tozasertib -0.011 | doramapimod -0.009 | bafetinib -0.034 | [6] -0.011

MMS19 isoform 8 (UniProt Q96T76)
inactive: alvocidib 0.008 | Tubastatin A -0.144 | [1] 0 | defactinib -0.027 | [2] 0.007 | encorafenib 0.014 | [3] 0.128 | alisertib 0.002 | [4] 0.001 | gefitinib -0.022 | lapatinib -0.03 | pictilisib -0.04 | crizotinib -0.074 | [5] 0.049 | duvelisib -0.003 | gandotinib -0.101 | tozasertib -0.004 | doramapimod 0.023 | bafetinib -0.066 | [6] 0.004

KIF2A isoform 4 (UniProt O00139)
UniProt O00139, sequence (O00139 whole entry, looked up): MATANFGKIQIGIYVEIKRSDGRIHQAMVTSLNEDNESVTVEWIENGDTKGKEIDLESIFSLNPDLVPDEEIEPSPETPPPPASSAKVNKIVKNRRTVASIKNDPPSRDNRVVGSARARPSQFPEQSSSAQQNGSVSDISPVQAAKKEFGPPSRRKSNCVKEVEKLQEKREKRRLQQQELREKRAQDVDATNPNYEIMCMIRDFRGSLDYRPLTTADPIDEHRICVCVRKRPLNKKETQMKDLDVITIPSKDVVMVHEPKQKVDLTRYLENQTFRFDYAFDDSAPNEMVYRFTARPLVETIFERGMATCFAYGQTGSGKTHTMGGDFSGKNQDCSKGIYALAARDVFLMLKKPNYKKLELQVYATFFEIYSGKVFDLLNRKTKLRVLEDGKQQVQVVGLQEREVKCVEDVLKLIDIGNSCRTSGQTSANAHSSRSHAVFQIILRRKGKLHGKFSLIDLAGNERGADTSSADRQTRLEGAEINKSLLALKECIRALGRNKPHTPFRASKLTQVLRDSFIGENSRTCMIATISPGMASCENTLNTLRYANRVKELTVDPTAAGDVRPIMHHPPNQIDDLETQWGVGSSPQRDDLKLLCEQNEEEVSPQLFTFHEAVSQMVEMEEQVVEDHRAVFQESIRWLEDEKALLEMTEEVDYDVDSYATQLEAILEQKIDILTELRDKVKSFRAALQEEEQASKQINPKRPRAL
inactive: alvocidib 0 | Tubastatin A -0.148 | [1] 0.005 | defactinib 0.01 | [2] -0.024 | encorafenib 0.012 | [3] 0.093 | alisertib 0.004 | [4] -0.014 | gefitinib 0.011 | lapatinib -0.004 | pictilisib -0.006 | crizotinib -0.004 | [5] 0.026 | duvelisib 0.022 | gandotinib -0.066 | tozasertib 0.01 | doramapimod 0.055 | bafetinib -0.006 | [6] 0.037

MAST4 (UniProt O15021)
UniProt O15021, sequence (O15021 whole entry, looked up): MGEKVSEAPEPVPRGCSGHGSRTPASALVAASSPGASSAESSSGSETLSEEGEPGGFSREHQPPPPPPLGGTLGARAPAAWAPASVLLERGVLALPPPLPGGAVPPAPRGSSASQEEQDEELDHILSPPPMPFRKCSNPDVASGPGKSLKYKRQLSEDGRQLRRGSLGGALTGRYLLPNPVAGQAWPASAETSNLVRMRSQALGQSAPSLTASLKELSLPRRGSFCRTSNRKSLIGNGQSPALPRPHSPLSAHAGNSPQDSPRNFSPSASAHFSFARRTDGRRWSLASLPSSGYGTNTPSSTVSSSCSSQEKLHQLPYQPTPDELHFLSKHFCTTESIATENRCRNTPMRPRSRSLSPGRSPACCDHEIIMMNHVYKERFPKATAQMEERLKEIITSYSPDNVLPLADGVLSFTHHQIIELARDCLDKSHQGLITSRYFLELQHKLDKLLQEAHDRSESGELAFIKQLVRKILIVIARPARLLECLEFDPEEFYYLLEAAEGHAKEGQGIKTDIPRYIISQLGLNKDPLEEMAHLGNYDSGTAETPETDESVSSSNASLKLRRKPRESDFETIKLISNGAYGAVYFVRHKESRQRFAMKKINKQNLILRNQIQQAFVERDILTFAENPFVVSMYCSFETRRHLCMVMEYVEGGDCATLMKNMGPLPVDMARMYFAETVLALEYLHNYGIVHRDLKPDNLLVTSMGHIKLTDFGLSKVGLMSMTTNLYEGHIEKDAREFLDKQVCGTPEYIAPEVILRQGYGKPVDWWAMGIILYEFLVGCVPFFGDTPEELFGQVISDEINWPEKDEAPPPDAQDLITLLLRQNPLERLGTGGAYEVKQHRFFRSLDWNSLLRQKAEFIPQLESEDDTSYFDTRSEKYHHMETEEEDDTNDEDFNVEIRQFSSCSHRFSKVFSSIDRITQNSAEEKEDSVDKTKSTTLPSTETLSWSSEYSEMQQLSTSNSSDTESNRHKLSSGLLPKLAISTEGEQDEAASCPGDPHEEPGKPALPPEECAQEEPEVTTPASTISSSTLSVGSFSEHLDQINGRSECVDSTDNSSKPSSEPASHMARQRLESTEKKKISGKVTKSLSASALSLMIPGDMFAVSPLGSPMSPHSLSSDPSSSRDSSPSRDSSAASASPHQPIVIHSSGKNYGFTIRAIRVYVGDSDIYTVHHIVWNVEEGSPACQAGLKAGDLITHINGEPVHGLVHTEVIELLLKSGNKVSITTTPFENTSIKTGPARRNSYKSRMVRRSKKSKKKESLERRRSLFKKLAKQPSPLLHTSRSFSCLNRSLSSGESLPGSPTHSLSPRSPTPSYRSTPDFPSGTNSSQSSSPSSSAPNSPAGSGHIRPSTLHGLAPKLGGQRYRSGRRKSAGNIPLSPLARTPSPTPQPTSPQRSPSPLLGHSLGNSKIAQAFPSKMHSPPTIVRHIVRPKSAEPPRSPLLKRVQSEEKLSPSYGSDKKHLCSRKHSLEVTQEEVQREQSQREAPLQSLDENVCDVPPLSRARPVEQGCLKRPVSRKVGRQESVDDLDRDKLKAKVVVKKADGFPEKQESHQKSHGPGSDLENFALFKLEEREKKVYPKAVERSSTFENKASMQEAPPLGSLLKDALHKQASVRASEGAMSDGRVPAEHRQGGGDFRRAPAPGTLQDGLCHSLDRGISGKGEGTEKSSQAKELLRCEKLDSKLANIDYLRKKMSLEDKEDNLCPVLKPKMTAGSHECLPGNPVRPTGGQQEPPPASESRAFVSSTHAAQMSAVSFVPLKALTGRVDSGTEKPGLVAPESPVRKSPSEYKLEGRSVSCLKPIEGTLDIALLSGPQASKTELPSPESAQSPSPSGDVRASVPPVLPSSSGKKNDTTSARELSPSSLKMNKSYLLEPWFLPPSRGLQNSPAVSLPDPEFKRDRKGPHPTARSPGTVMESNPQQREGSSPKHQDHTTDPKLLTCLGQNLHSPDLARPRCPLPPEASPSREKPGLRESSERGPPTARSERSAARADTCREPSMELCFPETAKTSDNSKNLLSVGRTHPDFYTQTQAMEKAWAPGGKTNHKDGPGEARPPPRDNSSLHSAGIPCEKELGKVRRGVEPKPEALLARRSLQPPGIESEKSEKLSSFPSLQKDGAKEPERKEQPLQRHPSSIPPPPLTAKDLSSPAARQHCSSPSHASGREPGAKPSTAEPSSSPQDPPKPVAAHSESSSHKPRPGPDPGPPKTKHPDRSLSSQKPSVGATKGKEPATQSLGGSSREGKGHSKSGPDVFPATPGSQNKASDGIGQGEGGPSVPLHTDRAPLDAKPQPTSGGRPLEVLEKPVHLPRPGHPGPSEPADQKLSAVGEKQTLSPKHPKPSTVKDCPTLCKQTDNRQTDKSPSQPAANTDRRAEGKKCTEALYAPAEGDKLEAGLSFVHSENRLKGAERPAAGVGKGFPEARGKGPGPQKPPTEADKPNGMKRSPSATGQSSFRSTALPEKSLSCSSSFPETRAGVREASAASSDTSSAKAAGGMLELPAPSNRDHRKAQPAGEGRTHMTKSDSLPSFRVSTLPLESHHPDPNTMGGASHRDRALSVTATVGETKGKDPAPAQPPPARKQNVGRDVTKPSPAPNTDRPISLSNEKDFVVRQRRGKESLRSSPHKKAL
inactive: alvocidib 0.042 | Tubastatin A -0.11 | [1] 0.394 | defactinib 0.282 | [2] -0.173 | encorafenib -0.036 | [3] 0.006 | alisertib -0.043 | [4] 0.032 | gefitinib -0.066 | lapatinib -0.12 | pictilisib 0.122 | crizotinib 0.079 | [5] -0.065 | duvelisib -0.089 | gandotinib 0.374 | tozasertib 0.274 | doramapimod -0.121 | bafetinib -0.103 | [6] 0.017

MIF (UniProt P14174)
UniProt P14174, sequence (P14174 whole entry, looked up): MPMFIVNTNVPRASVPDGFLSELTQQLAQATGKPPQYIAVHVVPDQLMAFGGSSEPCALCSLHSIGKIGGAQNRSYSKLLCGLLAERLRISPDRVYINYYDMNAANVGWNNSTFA
active: Tubastatin A 0.545 | [5] -0.258
inactive: alvocidib -0.109 | [1] 0.103 | defactinib -0.05 | [2] -0.145 | encorafenib -0.028 | [3] -0.013 | alisertib 0.005 | [4] -0.006 | gefitinib 0.068 | lapatinib 0.04 | pictilisib 0.06 | crizotinib -0.022 | duvelisib 0.022 | gandotinib 0.11 | tozasertib -0.057 | doramapimod 0.008 | bafetinib 0.383 | [6] 0.024

MITD1 (UniProt Q8WV92)
UniProt Q8WV92, sequence (Q8WV92 whole entry, looked up): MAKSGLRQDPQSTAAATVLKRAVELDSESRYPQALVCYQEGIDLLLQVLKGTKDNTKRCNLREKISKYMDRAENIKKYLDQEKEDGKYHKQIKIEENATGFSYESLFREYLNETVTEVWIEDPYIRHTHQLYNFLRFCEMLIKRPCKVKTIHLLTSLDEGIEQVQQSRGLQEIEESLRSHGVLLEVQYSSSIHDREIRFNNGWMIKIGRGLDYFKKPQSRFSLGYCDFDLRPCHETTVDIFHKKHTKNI
inactive: alvocidib 0.021 | Tubastatin A 0.046 | [1] 0.044 | defactinib -0.038 | [2] -0.026 | encorafenib -0.04 | [3] 0.143 | alisertib 0.041 | [4] 0.018 | gefitinib 0.022 | lapatinib 0.003 | pictilisib -0.032 | crizotinib 0.046 | [5] 0.086 | duvelisib 0.055 | gandotinib 0.025 | tozasertib -0.015 | doramapimod -0.049 | bafetinib -0.118 | [6] -0.085

MRPL15 (UniProt Q9P015)
active: [5] -0.421
inactive: alvocidib -0.122 | Tubastatin A 0.022 | [1] -0.014 | defactinib -0.011 | [2] 0.088 | encorafenib 0.053 | [3] -0.013 | alisertib 0.006 | [4] -0.014 | gefitinib -0.027 | lapatinib -0.021 | pictilisib 0.036 | crizotinib -0.045 | duvelisib -0.013 | gandotinib 0.134 | tozasertib 0 | doramapimod 0.079 | bafetinib -0.063 | [6] 0.241

LRCH3 (UniProt Q96II8)
inactive: alvocidib 0 | Tubastatin A -0.238 | [1] -0.003 | defactinib -0.002 | [2] 0.069 | encorafenib 0.021 | [3] 0.045 | alisertib 0.021 | [4] -0.012 | gefitinib -0.075 | lapatinib -0.008 | pictilisib -0.08 | crizotinib -0.114 | [5] -0.046 | duvelisib -0.012 | gandotinib 0.027 | tozasertib 0.012 | doramapimod 0.099 | bafetinib -0.104 | [6] 0.059
